# Assay results: PubChem BioAssay AID720706 (Broad Institute, 2013)
# Out of some 350,000 compounds screened, about 5,500 (1.6%) were called active.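 Rule for the calls: active = significant combined selectivity score with lowered wild-type GFP, culture density cut under 30%, mutant RFP and density less affected; inactive = any of these conditions unmet.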 Only a selection was taken, and actives are over-represented in it overall.
# Test: GFP drop in mixed WT/humanized-ribosome E. coli culture – GFP/RFP fluorescence, OD600, single point, bacterial rRNA inhibitor project, primary screen (AID 720706)
# Conditions: E. coli WT GFP vs humanized-ribosome RFP mutants, 24 h; GFP signal change (wild-type ribosome): stronger effect = lower value, DMSO median 0, no signal -100; OD600 change: measured here: OD600 growth, DMSO median 0, no signal -100; RFP signal change: measured here: RFP humanized mutant strains, DMSO median 0, no signal -100, concentration not given here
SMILES,GFP signal change (wild-type ribosome),OD600 change,RFP signal change
CN1CCN(C(=O)c2ccc(-c3ccc(Br)cc3)o2)CC1,-5.31% (inactive),-1.78%,2.79%
CC(=O)Nc1ccc(C=CC(=O)c2ccc([N+](=O)[O-])cc2)cc1,5.97% (inactive),7.9%,-0.138%
CCc1ccccc1OCC(=O)Nc1ccc2c(c1)OCCO2,-18.9% (inactive),-29.9%,1.18%
CCC(C)N(C)C1CCN(C(=S)Nc2ccc(OC)cc2)CC1 (stereo unspecified),6.68% (inactive),-2.86%,-3.62%
O=C(Nc1cccc(-n2cnnn2)c1)c1cccnc1,1.1% (inactive),2.52%,0.952%
COc1ccc(NC(=O)N[C@@H]2CC[C@H](CCn3cc(-c4ccc(OC)cc4)nn3)O[C@@H]2CO)cc1,-3.5% (inactive),-6.01%,3.35%
S=C(NCc1cccnc1)Nc1ccc(Cl)cc1Cl,-27.1% (active),-3.2%,-7.63%
Cc1cc2ccccn2c1C(=O)c1cccc(S(=O)(=O)N2CCOCC2)c1,-23.1% (active),-17.5%,2.76%
O=C(C[C@@H]1CC[C@@H]2[C@H](COC[C@H](O)CN2S(=O)(=O)c2ccc(F)cc2)O1)NCc1ccc(Cl)c(Cl)c1,-20.8% (inactive),-43.9%,0.781%
OC[C@@H]1[C@@H](c2ccccc2)C2(CN(Cc3cccc(F)c3)C2)N1CC1CCCC1,-23.5% (inactive),-64.7%,20.6%
COc1ccccc1Oc1nc(-c2cccnc2)nc2ccccc12,-34.3% (active),-23.4%,-3.61%
C[C@H](CO)N1C[C@H](C)[C@@H](CN(C)Cc2ccccc2)Oc2c(NC(=O)CCCCCC(=O)Nc3ccccc3N)cccc2C1=O,-10% (inactive),-16.3%,2.5%
COc1ccc(NC(=O)Nc2ccc3c(c2)C(=O)N([C@H](C)CO)C[C@H](C)[C@@H](CN(C)Cc2ccc(C(=O)O)cc2)OCCCC[C@H](C)O3)cc1,-0.806% (inactive),-1.43%,-1.16%
C[C@@H]1CCCCO[C@H](CN(C)C)[C@H](C)CN([C@@H](C)CO)C(=O)c2cc(NS(=O)(=O)c3cn(C)cn3)ccc2O1,3.31% (inactive),6.19%,-1.01%
CCCN1[C@H](C(=O)N[C@H](C)c2ccccc2)[C@@H](CO)[C@@H]2Cn3c(ccc(-c4ccccc4)c3=O)[C@@H]21,-1.92% (inactive),-37.1%,14.2%
O=C(Cn1cc(/C=N/NC(=O)c2cccc(C(F)(F)F)c2)c2ccccc21)Nc1ccc(F)cc1,-1.48% (inactive),-0.221%,-3.15%

SMILES,GFP signal change (wild-type ribosome),OD600 change,RFP signal change
C=CCNC(=O)c1ccccc1NC(=O)c1ccc(Cl)c(S(=O)(=O)Nc2cccc(C)c2C)c1,-40% (active),-4.93%,9.21%
Cc1noc(C)c1S(=O)(=O)Nc1ccc2c(c1)CC(=O)N([C@H](C)CO)C[C@@H](C)[C@@H](CN(C)Cc1ccncc1)O2,-1.08% (inactive),6.97%,0.021%
O=C(Nc1nnc(Cc2ccccc2)s1)c1cnccn1,13.9% (inactive),13.3%,1.31%
O=C(CCCO)N/N=C/c1cc(Br)ccc1O,-15.6% (active),11.6%,1.76%
CC(=O)c1cccc(NC(=O)C2CCN(C(=O)c3ccccc3Cl)CC2)c1,0.045% (inactive),1.11%,1.46%
O=S1(=O)c2ccc(Br)cc2-n2nncc2CN1Cc1cccc(Cl)c1,-5.88% (inactive),-16.9%,-5.12%
O=C(NCCCc1ccccc1)C(=O)c1c[nH]c2ccccc12,0.21% (inactive),-1.22%,-2.69%
CCNC(=O)[C@H]1[C@H](CO)[C@H]2Cn3c(ccc(C4=CCCC4)c3=O)[C@@H]1N2S(=O)(=O)c1cn(C)cn1,2.88% (inactive),2.51%,-2.3%
COc1ccccc1NC(=O)N[C@H]1CC[C@@H](CC(=O)NCc2ccc(Cl)c(Cl)c2)O[C@H]1CO,-9.75% (inactive),-22.7%,1.88%
COc1ccc(CN2[C@H](CO)[C@@H]3c4ccccc4N(C(=O)C4CC4)C[C@@H]32)cc1,-9.79% (inactive),-9.13%,-1.21%
Cc1cc2c(cc1C)[n+](C)cn2CC(O)COCC1CC=CCC1 (stereo unspecified),-29.3% (active),-16.1%,3.07%
COc1cc(/C=N/NC(=S)Nc2cccnc2)cc(OC)c1O,1.59% (inactive),0.97%,-1.01%
Cc1[nH]n(C)c(=O)c1C(=O)c1c(-c2c(Cl)cccc2Cl)noc1C,23.4% (inactive),10.3%,1.84%
Cc1[nH]c2ccccc2c1SCC(=O)Nc1nccs1,-21.9% (active),-16.9%,-2.17%
Cc1ccccc1-c1ccc2c(c1)O[C@@H](CN(C)C(=O)Nc1ccc(F)cc1)[C@H](C)CN([C@@H](C)CO)S2(=O)=O,-3.25% (inactive),-11.6%,-1.01%
O=C(NCC[C@H]1CC[C@@H](NC(=O)c2cnccn2)[C@H](CO)O1)Nc1ccc(Cl)cc1,-40.4% (inactive),-66.2%,9.29%
